Only a selection was taken, and hits are over-represented in it overall.
CHX counter: affects cycloheximide protein synthesis inhibition readout, counter-screen; actives 12% (n = 300,000); max response, %; cell reporter, cycloheximide protein synthesis inhibition counterscreen; AID 2314; in the data active means max response mostly above about 13%, no sharp cut-off; inactive means mostly below about 14%; further: read at 38.3 µM for the half of the compounds with a filed dose; 0% is about no effect
Shiga toxin inh: blocks Shiga toxin action in Vero cells; actives 9.2% (n = 290,000); inhibition, % at 38.7 µM; Vero cells, Shiga toxin protein synthesis inhibition reporter; in the data active means inhibition mostly above about 28%, no sharp cut-off; inactive means mostly below about 43%; further: 0% is about no effect
MARV entry inh: blocks Marburg virus binding to or entry into cells; Potency, µM (series often up to 37.8 µM), for inactives: at the top dose activity change, negative = inhibition, usual class: inhibitors; actives 1.8% (n = 300,000); Marburg virus pseudotyped entry inhibition, cell reporter; calls by dose curve; tested in HEK293 cells; further: potency means the concentration at half of the fitted maximal effect; on the % scale 0 is the no-effect control and ±100 the full control effect
AMA1 RON2 block: inhibitors of Plasmodium falciparum AMA1-RON2 interaction; Potency, µM (doses to about 58.2 µM), for the others: top-dose activity change, negative = inhibition, most hits filed as inhibitors; AlphaScreen AMA1-biotinylated RON2 peptide binding; AID 720542; actives 0.2% (n = 360,000); active means well fitted inhibition curve with a large enough effect; inconclusive means small, poorly fitted or top-dose-only effect; inactive means no such curve, though single readings can be large or run the other way;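 further: potency means the concentration at half of the fitted maximal effect; 0% = vehicle wells and -100% = peptide control; nearly all actives have a fitted effect of over 45% in size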
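AMA1 (3D7) with his tag at 25 nM final met compounds first, then biotinylated RON2 peptide at 25 nM; detection used donor plus acceptor beads, 10 µg/mL apiece, read by AlphaScreen after 30 min at room temperature.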
LASV entry inh: inhibitors of Lassa virus binding or cell entry | Lassa virus pseudotype entry inhibition, cell reporter | Potency, µM (top dose mostly 37.9 µM), for the others: top-dose activity change, negative = inhibition, most hits filed as inhibitors | actives 1.2% (n = 300,000) | AID 540256; calls by dose curve; tested in HEK293 cells; further: potency means the concentration at half of the fitted maximal effect; on the % scale 0 is the no-effect control and ±100 the full control effect; nearly all actives have a fitted effect of over 50% in size
Numbers without * were called inactive; ? = inconclusive; / = no result shown; + = active, no number; [ ] = dose if it differs, or a comment.

SMILES | CHX counter | Shiga toxin inh | MARV entry inh | AMA1 RON2 block | LASV entry inh
Oc1sc(C=Nc2ccccc2)c2ccccc12 | 67.6* | 80.3* | -22.1% | 11.2% | 10.6%
Cc1ccc(N2C(=O)c3ccccc3NC2C(C)Cc2ccc3c(c2)OCO3)cc1 (stereo not given) | 18.1* | 47.5* | ? | -4.0% | -26.1%
O=C(/C=C/c1ccccc1)Nn1cnc2ccccc2c1=O | 21.5* | 29.1 | ? | -2.5% | -0.6%
O=C1CNC(=S)N1CCc1ccc(O)c(O)c1 | 9.6 | 9.1 | 6.1%[46.1 µM] | 7.3% | -10.7%[46.1 µM]
CC(=O)Nc1ccc(-c2ccnc3c2CC(C)(C(=O)Nc2cccc(Oc4ccccc4)c2)O3)cc1 (stereo not given) | / | / | / | -7.2% | /
Cc1c(Cl)cccc1NC(=O)C(CCS(C)(=O)=O)N1Cc2ccccc2C1=O (stereo not given) | / | / | / | / | -1.6%[46.1 µM]
C/C(=N\NC(=O)c1cccc2ccccc12)c1cccnc1 | 6.1 | 6.0 | -16.8%[46.1 µM] | 40.1% | 0.3%[46.1 µM]
CC(=O)Nc1cccc(NC(=O)Cc2ccc3ccccc3c2)c1 | 13.1 | 3.2 | 0.0% | 3.8% | -0.4%
Cc1ccc(CNC(=O)c2cccc(OCc3c(C)noc3C)c2)cc1 | 4.8 | 4.8 | -6.3% | 1.1% | -26.2%
N#C/C(=C/c1cn(Cc2ccc(F)cc2)c2ccccc12)C(=O)Nc1cccc(Cl)c1 | / | / | / | / | -9.3%[46.1 µM]
O=C(NC(=S)Nc1ccc(F)c([N+](=O)[O-])c1)c1ccccc1F | 23.2* | 36.7* | ? | 35.8% | ?
CN(C)c1ccc(/C=N/OC(=O)Nc2ccccc2)cc1 | 36.6* | 52.2* | ? | -13.6% | ?
CN(CC(=O)NNC(=O)Cc1ccccc1F)S(=O)(=O)c1ccc(Cl)cc1 | / | / | -14.7% | 54.6% | -12.2%
CC(=O)c1sc(-c2ccccc2Cl)nc1C | -1.4 | -1.2 | / | -6.7% | /
Oc1ccc(Br)cc1-c1cc(-c2ccccc2)n[nH]1 | 16.2* | 15.7 | -25.2% | 91.7% | -10.6%
O=C(Nc1ccccc1)C1=C(c2ccccc2)S(=O)(=O)CCS1(=O)=O | 22.6* | 44.8* | 2.82µM* | 7.6% | ?
C=CC[C@](C)(O)c1ccccc1 | / | / | -2.2%[14.2 µM] | / | ?
CNc1nc(NCc2ccc(N(C)C)cc2)c2sccc2n1 | / | / | / | 20µM* | /
Oc1ccccc1-c1nc(NCc2ccco2)c2ccccc2n1 | 25.3* | 35.7* | -58.9% | 1.8% | 2.4%
CCc1ccc(NC(=O)CSc2nncn2-c2cccnc2)cc1 | 32.1* | 150.9* | ? | 4.6% | ?
C#CC(C)OC(=O)Nc1cccc(Cl)c1 (stereo not given) | 32.0* | 41.0* | / | / | /
N#Cc1ccccc1CSc1nc2ncc(Br)cc2[nH]1 | 0.4 | 15.3 | 5.6% | 3.6% | /
Fc1cccc(/C=N/N=C/c2cccc(F)c2)c1 | 31.4* | 111.6* | ? | 4.7% | ?
Nc1[nH]ncc1N=Nc1ccc(Cl)cc1 | 55.2* | 98.2* | 4.2% | -9.0% | 21.4%
CCOc1ccc(NC(=O)N(Cc2cn(CC)c3ccccc23)C2CCCCCC2)cc1 | 33.3* | 72.0* | ? | / | ?
SMILES | CHX counter | Shiga toxin inh | MARV entry inh | AMA1 RON2 block | LASV entry inh
CCCn1nnc2ccccc2c1=O | 6.5 | -7.4 | 6.2% | -20.0% | 2.2%
CCC(C(=O)Nc1ccc2c(c1)OCCO2)n1nnc2ccccc2c1=O (stereo not given) | 59.4* | 65.8* | / | -14.3% | /
CCCCc1nc2c(c3c1C[C@H](C)OC3)CN(C(=O)c1ccco1)CC2 | / | / | 3.0%[14.2 µM] | / | /
CCOC(=O)c1c(C)oc2nc(C)nc(NCC3CCN(Cc4ccccc4C)CC3)c12 | / | / | / | / | 17.2%[46.1 µM]
COc1ccccc1C(=O)Nc1ccc(Br)c2cccnc12 | -1.9 | 8.9 | / | -16.4% | /
Clc1ccc(-c2csc(-c3cccnc3)n2)s1 | 32.1* | 54.0* | / | 31.0% | /
Cn1c(SCc2c(F)cccc2Cl)nnc1-c1cccs1 | 27.8* | 68.3* | ? | 37.6% | ?
O=C(NC1=NCCS1)c1cc(Cl)ccc1Cl | 4.5 | -3.1 | / | 0.8% | /
COC(=O)N/N=C/c1cn(Cc2ccccc2F)c2ccccc12 | 11.2 | 3.2 | ? | -4.1% | -26.6%
Cc1c(OCC(=O)C(C)(C)C)ccc2c3c(c(=O)oc12)CCCC3 | -1.0 | / | / | -3.6% | /
CCNC1=C(Cl)C(=O)c2ccccc2C1=O | 2.6 | -1.3 | -18.5% | -20.6% | -13.6%
CCCCC/C=C\C/C=C\C/C=C\C/C=C\CCCC(=O)NCCCl | -10.6 | -3.9 | / | / | /
COc1ccc(S(=O)(=O)NCCc2cn3cccc(C)c3n2)cc1OC | -3.0 | 1.5 | / | -1.0% | /
CCOc1cc(S(=O)(=O)NCc2ccccc2)c(OCC)cc1-n1cnnn1 | / | / | -14.4% | 12.4% | 8.0%
COc1ccc(CC(=O)OCC(=O)c2ccc(OC)c(OC)c2)cc1 | / | / | 7.8% | 2.3% | -1.2%
Cc1ccc(NC(=O)CN2C(=O)CSc3ccc(S(=O)(=O)N(C)C)cc32)c(C)c1 | / | / | / | / | 21.5%[46.1 µM]
O=C(Cc1ccc(F)cc1)Nc1ccc(F)c([N+](=O)[O-])c1 | -1.4 | -12.9 | 12.4%[46.1 µM] | 20.7% | -8.4%
COc1ccc(NC(=O)CN2CCCCC2)cc1 | 34.4* | 65.9 | 3.5% | -26.8% | ?
CC(/C=N/NC(=O)c1cnccn1)=C\c1ccco1 | 31.8* | 39.1 | 20.7%[46.1 µM] | 45.5% | 1.2%
COc1ccc(C(=O)C2CCCN(Cc3cccn3-c3ccccn3)C2)cc1F (stereo not given) | 1.6 | -13.6 | ? | -1.3% | ?
COC1=C(C2C(OC)CCC3CCCCC32)C2=C(CCCC2)CC1 (stereo not given) | / | / | 5.9%[14.2 µM] | / | /
O=C(Nc1ccc(F)cc1F)c1ccc(-n2cccn2)nc1 | 15.7* | 17.6 | ? | 17.5% | 0.5%
CCC1=C(c2cc(OC)c(OC)c(OC)c2)C2(CCCC2)C(=O)O1 | -1.5 | -3.4 | / | 1.5% | /
CCc1nnc(NC(=O)c2ccc(OCc3c(C)noc3C)c(OC)c2)s1 | -9.9 | -4.0 | / | -4.6% | /
Cc1cc2ncc(-c3ccc(Cl)cc3)cn2n1 | 37.1* | 92.6* | 6.6% | -6.8% | ?
SMILES | CHX counter | Shiga toxin inh | MARV entry inh | AMA1 RON2 block | LASV entry inh
CCN(CC)S(=O)(=O)c1cccc(C(=O)Nc2ccc3c(c2)OCO3)c1 | 34.8* | 91.2* | ? | 1.8% | -24.1%[46.1 µM]
O=C(NCCN1CCOCC1)c1cc2ccccc2oc1=O | 12.7 | 35.2* | ? | 5.2% | 4.7%
O=C(NC1=NCCS1)c1cc(-c2ccc(F)cc2)nc2ccccc12 | 17.1* | 10.0 | ? | 49.2% | -9.4%
CCOC(=O)N1CCN([C@@H]2OC(=O)c3ccccc32)CC1 | / | / | 23.5%[46.1 µM] | / | /
COc1ccc(CNC(=O)CCc2cn(C)c3ccccc23)cc1 | / | / | / | / | 9.2%[46.1 µM]
O=Nc1c(O)c2ccccc2c2ccccc12 | / | / | / | 5.8% | /
CCc1nnc(NC(=O)C2CCCO2)s1 (stereo not given) | 17.2* | 27.5 | ? | -3.0% | 28.6%[46.1 µM]
Cc1ccc2c(N)c(C#N)sc2n1 | 21.6* | 38.9 | -17.3%[46.1 µM] | -14.1% | ?

Bioassay records (PubChem)
